SRC3 inh = inhibitors of human steroid receptor coactivator 3 (SRC3); inhibition, % at 3.6 µM; 360,000 compounds, 0.17% hits; Q9Y6Q9; HEK293 GAL4-SRC3 luciferase reporter, luminescence;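 active means inhibition above a per-campaign cutoff, the mean of all compounds plus 3 SD, cut at about 60% in these data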;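 further: 0% = DMSO-treated cells and 100% = gossypol-treated cells at 36 µM; higher means less SRC3-driven luciferase light from the GAL4 reporter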
NR5A2 inv ag = suppresses constitutive activity of human LRH-1; 360,000 compounds, 0.13% hits; HEK293T StAR-luciferase reporter, LRH-1 transfected, 24 h; AID 602396; O00482; inhibition, % at 3.6 µM;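 active means inhibition above the mean inhibition of all tested compounds plus 3 SD, cut at about 73% in these data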;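 further: 0% = DMSO wells and 100% = reporter-only cells lacking LRH-1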
Shn3 3UTR inh = Schnurri-3 reporter inhibition in Clone20 osteoblasts; Clone20 osteoblast Shn3 3'UTR firefly luciferase, 24 h; inhibition, % at 12.5 µM; 360,000 compounds, 0.52% hits; AID 588674;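 active means mean inhibition of at least 75% with every replicate also reaching 75%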;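 further: 0% = median of neutral control wells and 100% = pilot-screen positive control compound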
SRC1 inh = inhibits human SRC1 coactivator; HEK293 GAL4-SRC1 luciferase reporter, luminescence; inhibition, % at 3.6 µM; 360,000 compounds, 0.12% hits; Q15788;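 active means inhibition above the campaign mean plus 3 SD, with each screening campaign given its own cutoff, cut at about 60% in these data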;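 further: 0% = DMSO treated cells and 100% = gossypol at 36 µM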
LMP1 NFkB inh = Epstein-Barr LMP1 NF-kappaB reporter inhibition | LMP1-induced NF-kappaB luciferase reporter cells, luminescence | inhibition, % at 12.5 µM | 350,000 compounds, 0.69% hits; in the data active means inhibition above about 41%;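 further: 0% = neutral control wells and 100% = reference inhibitor control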
NCOA2 inhibitor = human SRC2 (NCOA2) inhibition. HEK293 GAL4-SRC2 luciferase reporter, luminescence. AID 651957. inhibition, % at 9 µM. 370,000 compounds, 0.17% hits;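 active means inhibition above the mean inhibition of all tested compounds plus 3 SD, set per campaign, cut at about 52% in these data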;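 further: 0% = DMSO treated cells and 100% = cells given Gossypol at 36 µM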
The depositor's hits bear a star; ? = inconclusive; nt = no result shown. Most compounds without a hit are left out; they make up all but 1.2% or so of the library.

SMILES	SRC3 inh	NR5A2 inv ag	Shn3 3UTR inh	SRC1 inh	LMP1 NFkB inh	NCOA2 inhibitor
COC(=O)[C@]12C[C@H](CC(=O)N3CCN(C(=O)c4ccco4)CC3)C(=O)N(Cc3ccccc3)C1=C[C@H](C1CCCC1)O[C@@H]2C	nt	nt	nt	nt	nt	26
Cc1ccc(C(=O)C[n+]2ccccc2)cc1	-3	-22	-39	-6	68*	-11
Cc1ncc(CO)c(/C=N/NC(=O)c2cc3c(s2)CCCC3)c1O	47	63	91*	-16	24	19
COc1ccc(-n2c(-c3ccc(Br)cc3)c[n+]3c2CCCCC3)cc1	35	17	89*	20	4	-22
N=c1ccn(CC(=O)c2ccc(-c3ccccc3)cc2)cc1	73*	59	63	32	20	-10
COCCn1c(C)cc(C(=O)CSc2nnc3ccccn23)c1C	-1	-11	37	-2	50*	-21
O=C(N/N=C/c1sc(N2CCOCC2)nc1-c1ccccc1)c1ccccc1Cl	5	-12	-4	-14	15	-16
C[C@@H]1Cc2cc(O)cc(O)c2C(=O)O1	nt	nt	nt	nt	nt	-12
CCc1ccc(-n2c(O)c(C=NCCN(CC)CC)c(=O)[nH]c2=O)cc1	0	-2	96*	8	-3	7
CCOC(=O)c1cnc(-n2nc(C)cc2C)nc1NCCc1ccccc1	25	2	46	11	19	2
CC(=O)NC(CCS(C)(=O)=O)C(=O)Nc1ccc(Cl)c(Cl)c1 (stereo unspecified)	1	-10	-13	9	55*	20
O=C(Cn1cc(CNC(=O)C2CCCCC2)nn1)Nc1cc(C(F)(F)F)ccc1Cl	10	-3	8	-7	42*	-11
COC(=O)[C@]12C[C@H](CC(=O)N3CCCCC3)C(=O)N(Cc3ccccc3)C1=C[C@H](C(C)(C)C)O[C@@H]2C	nt	nt	nt	nt	nt	13
CCOc1ccc(-c2c[n+]3c(n2-c2ccccc2)CCCCC3)cc1	38	51	91*	24	14	28
CCn1c2ccccc2c2cc(C=NNC(=O)CSc3nc4ccccc4c(=O)n3-c3ccccc3)ccc21	nt	nt	nt	nt	nt	-22
O=C(COC(=O)c1ccccc1)NC1CCCC1	7	6	-10	-21	-8	-10
O=C(Nc1ccccn1)c1ccc(-c2ccccc2)cc1	-50	-85	13	-41	47*	9
C[C@@H]1CCN(C2CC2)S(=O)(=O)c2c(cccc2N2CC[C@H](N(C)C)C2)O1	nt	nt	nt	nt	nt	5
OC[C@@H](O)[C@@H](O)[C@H](O)[C@H](O)CO	-3	-18	-7	0	47*	-20
Cc1cc(C)nc(N2CCN(C(=O)CSc3nc4ccccc4nc3N3CC(C)OC(C)C3)CC2)n1 (stereo unspecified)	nt	nt	nt	nt	nt	-15
CC(C)C[C@@H]1COc2cc(N3CCCC3)ccc2S(=O)(=O)N1	nt	nt	nt	nt	nt	-7
Cc1ccn2c(Nc3ccccc3C)c(-c3ccccn3)nc2c1	3	-10	?	-12	26	20
COC(=O)c1c(-c2ccc(OC)cc2)c2c(c3c4cc(OC)ccc4n(S(=O)(=O)c4ccc(C)cc4)c13)C(=O)N(C)C2	nt	nt	nt	nt	nt	0
CC(C)(C)N(Cc1cn(CC2CCCCC2)nn1)S(=O)(=O)c1ccccc1Br	nt	nt	nt	nt	nt	13
COc1ccccc1-[n+]1c(C)cc(/C=C2\Sc3ccccc3N2C)cc1C	69*	84*	78	62*	52*	0
SMILES	SRC3 inh	NR5A2 inv ag	Shn3 3UTR inh	SRC1 inh	LMP1 NFkB inh	NCOA2 inhibitor
Cc1ccc(C)c(C(=O)CN2C(=O)c3ccccc3S2(=O)=O)c1	-67	-31	12	-40	14	-19
CC(C)CC(=O)Nc1cccc(-c2csc(-c3ccccc3)n2)c1	2	-10	-11	6	67*	12
O=S1(=O)Nc2c(ccc3cccnc23)-c2ccccc21	-80	59	88*	-10	7	nt
COc1ccc(/C=C2\N=C(C)OC2=O)cc1[N+](=O)[O-]	19	-3	-35	8	46*	-13
Nc1nnc(SCC(=O)Nc2ccc(N3CCOCC3)cc2)s1	-3	-24	91*	-2	5	-16
CCn1c(C)nc2cc(-c3nnc(-c4c(-c5ccccc5)noc4C)o3)ccc21	10	3	86*	7	6	-9
COc1ccc(C(=O)Nc2nnc(SCC(=O)NC3CC3)s2)cc1	-87	-86	-2	-90	45*	-90
COC(=O)C/C=C/[C@@H](C)[C@H](NC(=O)OCC(Cl)(Cl)Cl)c1ccc(-c2ccccc2)cc1	nt	nt	nt	nt	nt	-15
O=c1[nH]cnc2c1ncn2[C@@H]1O[C@H](CO)[C@@H](O)[C@H]1O	2	11	-7	-17	80*	-5
COc1ccc(-n2nc(C(=O)c3cccs3)cc(-c3nc4ccccc4[nH]3)c2=N)cc1	-5	-8	-137	-1	59*	-15
CC(=O)Nc1nc2cc3c(cc2s1)OCO3	-99	-122	-55	-60	-11	-43
CC(C)Cn1c(N)c(C(=O)COC(=O)CC23CC4CC(CC(C4)C2)C3)c(=O)n(C)c1=O	-4	40	87*	24	13	12
CC1CC(C)(C)CC2(C1)NC(=O)N(CC(=O)N1CCN(Cc3ccc(C#N)cc3)CC1)C2=O (stereo unspecified)	22	20	86*	9	19	11
Cc1ccc(-c2csc(NC(=O)c3cc([N+](=O)[O-])ccc3N3CCOCC3)n2)cc1	5	14	-17	7	3	-8
CCOC(=O)c1sc(N(Cc2ccccc2)C(=O)COC(=O)c2ccc(O)cc2)nc1C	41	47	30	-4	53*	30
CC1(C)Oc2ccc(C(=O)NC3CCCC3)cc2NC1=O	nt	nt	nt	nt	nt	10
CCCCCCCCN1C(=O)[C@@H](CC(=O)NCc2cccc(C(F)(F)F)c2)C[C@@]2(C(=O)OC)C1=C[C@H](C(C)C)O[C@@H]2C1CC1	nt	nt	nt	nt	nt	-20
CC(=O)[C@H]1CC[C@H]2[C@@H]3CC=C4C[C@@H](OS(=O)(=O)O)CC[C@]4(C)[C@H]3CC[C@]12C	3	-29	-13	-6	0	9
C=CCn1c(SCC(=O)O)nnc1-c1ccco1	nt	nt	nt	nt	nt	-18
CCC(C)C(=O)Nc1ccc(S(=O)(=O)N2CCCC2)cc1 (stereo unspecified)	-5	10	9	9	12	-61
CS(=O)(=O)c1ccc(Sc2nc3ccccc3s2)c([N+](=O)[O-])c1	73*	20	95*	11	56*	nt
C[C@H](O)[C@@H]1C(=O)N2CCc3c([nH]c4cccc(-c5ccccc5)c34)[C@@H]2C[C@@H]1N(C)C(=O)c1ccco1	nt	nt	nt	nt	nt	-16
OC(CCCN1CCCCC1)(c1ccccc1)c1ccccc1	-2	-15	-3	-10	89*	-11
CC1CCC2(CCC(=O)N2CCCOC(=O)NC(C)(C)C)CC1 (stereo unspecified)	nt	nt	nt	nt	nt	29
